This passage reports outcome and AC50 results from PubChem BioAssay (EPA / NIEHS).

A short description of assay [1]: Tanguay_ZF_120hpf_CFIN_legacy: (Legacy) Oregon State University Tanguay Lab 120 Hour Post-fertilization zebrafish Assay for Caudal Fin Malformation (AID 2283649). The method in brief:
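Embryos were collected from Tropical 5D wild-type adults and dechorionated at 4 hpf. At 6 hpf each was exposed, one per well, at 0.64% DMSO and 28C. At 120 hpf fin morphology was scored; dead embryos were excluded.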

The nature of assay [2]: Tanguay_ZF_120hpf_PIG_legacy: (Legacy) Oregon State University Tanguay Lab 120 Hour Post-fertilization zebrafish Assay for Pigmentation Malformation (AID 2283650). The method in brief:
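Dechorionated Tropical 5D wild-type embryos, one per well from 6 hpf, statically exposed at 28C in the dark until 120 hpf, 0.64% DMSO final. Pigmentation scored present/absent by brightfield microscopy; dead embryos not scored; fitted versus DMSO.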

Assay [3] in a line: Tanguay_ZF_120hpf_CIRC_legacy: (Legacy) Oregon State University Tanguay Lab 120 Hour Post-fertilization zebrafish Assay for Circulatory Malformation (AID 2283651). The method in brief: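 Read-out: presence or absence of circulatory malformation at 120 hpf, scored by brightfield microscopy, fitted in the gain-of-signal direction against DMSO baseline. Wild-type 5D larvae were exposed from 6 hpf after enzymatic chorion removal.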

The nature of assay [4]: Tanguay_ZF_120hpf_SWIM_legacy: (Legacy) Oregon State University Tanguay Lab 120 Hour Post-fertilization zebrafish Assay for Swim Bladder Malformation (AID 2283654).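 Also: swim bladder malformation in each larva scored yes or no under brightfield.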 The method in brief: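 Dechorionated wild-type Tropical 5D zebrafish embryos, one per well from 6 hpf, were statically exposed at 28C until 120 hpf in 0.64% DMSO. Swim bladder malformation scored as present/absent by brightfield microscopy; not scored in dead larvae.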

Assay [5] is described as follows: Tanguay_ZF_120hpf_TRUN_legacy: (Legacy) Oregon State University Tanguay Lab 120 Hour Post-fertilization zebrafish Assay for Truncated Body (AID 2283655). The procedure, abridged:
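5D wild-type larvae; pronase dechorionation; static exposure 6→120 hpf, 28C; DMSO 0.64% final; 5uM trimethyltin chloride positive control. Readout: presence/absence of truncated body, analyzed relative to DMSO.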

Assay [6] in a line: Tanguay_ZF_120hpf_ActivityScore_legacy: (Legacy) Oregon State University Tanguay Lab 120 Hour Post-fertilization zebrafish Assay Score for Activity (AID 2283742). The procedure, abridged: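 Dechorionated Tropical 5D embryos, one per well from 6 hpf, statically exposed to 120 hpf at 28 °C in 0.64% DMSO. Mortality and malformations scored binary by brightfield microscopy; activity score combines 18 endpoints, fitted positively versus DMSO.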

Assay [7] can be described thus: Tanguay_ZF_120hpf_NC_legacy: (Legacy) Oregon State University Tanguay Lab 120 Hour Post-fertilization zebrafish Assay for Notochord and Tail Malformation (AID 2283656). The method in brief:
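Dechorionated Tropical 5D wild-type zebrafish embryos, one per well from 6 hpf, statically exposed to 120 hpf at 28C in 0.64% DMSO final. Notochord distortion scored present/absent by brightfield; dead embryos excluded.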

For assay [8], the system named is Thyroperoxidase (TPO), gene 54314. Nature of the assay: CCTE_Simmons_AUR_rTPO: CCTE's Amplex UltraRed Assay for Thyroperoxidase (TPO) Inhibition, Simmons Lab (AID 2283662).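 As to AC50: potency for loss of signal meaning inhibition of peroxidase activity.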 The procedure, abridged: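 Cell-free peroxidase activity assay using rat thyroid gland microsomes with excess H2O2 (300 uM) and 25 uM Amplex UltraRed. Compounds tested from 5 nM to 87.5 uM; fluorescence measured after 30 min at 37C, analysed relative to DMSO baseline.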

Assay [9] can be described thus: Tanguay_ZF_120hpf_TR_legacy: (Legacy) Oregon State University Tanguay Lab 120 Hour Post-fertilization zebrafish Assay for Touch Response (AID 2283667). The method in brief: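 Tropical 5D wild-type zebrafish embryos statically exposed to 120 hpf at 28°C, sealed and dark-covered, 0.64% DMSO final; touch response scored as present/absent by brightfield microscopy at 120 hpf. Trimethyltin chloride 5 uM positive control; dead embryos not scored.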

The nature of assay [10]: CCTE_Padilla_ZF_144hpf_TERATOSCORE: (Legacy) CCTE's 144 Hour Post-fertilization zebrafish Assay Teratoscore, Padilla Lab (AID 2283679; active = hit-call score of the fitted dose curve at least 0.9, where 1 is the maximum; inactive = score below 0.9;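 as to AC50: zebrafish embryos with chorions exposed by immersion from 6-8 hpf to 5 dpf with daily renewal; teratogenicity score from eye scoring of death hatching and malformations at 144 hpf; higher score means more developmental defects relative to DMSO baseline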). The procedure, abridged: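 Larvae scored by eye at 144 hpf for death, hatching and malformations after a day in clean Hanks'. Before that, daily-renewed exposure at 80 uM (0.4% DMSO, 26C) from roughly 6-8 hpf through 5 dpf, 4 embryos per chemical.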

Assay [11] in a line: STM_H9_OrnithineISnorm_perc: Stemina devTOX quickPredict H9 human embryonic stem cell (hESC)-based Assay for Ornithine (ORN) Metabolite Biomarker, Normalized (AID 2283712; active = hit-call score of the fitted dose curve at least 0.9, where 1 is the maximum; inactive = score below 0.9;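 also: ornithine released into spent medium during last day measured by mass spectrometry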). The method in brief:
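H9 human embryonic stem cells kept pluripotent receive test chemical over 72 h, refreshed daily by media exchange. Media from the closing 24 h is deproteinized and analysed by UPLC-HRMS on an amide column; ornithine signal is scaled to labelled standard and vehicle.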

Assay [12] can be described thus: STM_H9_OrnCyssISnorm_ratio: Stemina devTOX quickPredict H9 human embryonic stem cell (hESC)-based Assay for Ornithine (ORN):Cystine (CYSS) Ratio (AID 2283714). The procedure, abridged: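 Undifferentiated H9 hESCs exposed 72 h, media and compound replaced every 24 h; final 24-h conditioned media deproteinized and analysed by UPLC-HRMS against C13 spike-ins. Value is the internal-standard-normalized ORN/CYSS ratio versus 0.1% DMSO.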

Assay [13] is described as follows: CEETOX_H295R_MTT_cell_viability: Viability Assessment in the CeeTox HT-H295R MTT Assay (AID 2283718; active = hit-call score of the fitted dose curve at least 0.9, where 1 is the maximum; inactive = score below 0.9;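 as to AC50: curve fitted both ways so AC50 may mark viability loss or gain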). The method in brief:
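Human H295R adrenal cells, prestimulated 48 h with 10 uM forskolin, were exposed 48 h to chemicals in 0.1% DMSO. Viability was measured in the same wells by MTT (0.5 mg/ml, 4 h, 37 C), absorbance 570/650 nm, as percent of controls.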

The nature of assay [14]: CCTE_Simmons_CellTiterGLO_HEK293T: Viability Assessment in CCTE's Assays for Thyroperoxidase (TPO) Inhibition, Simmons Lab (AID 2283665).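 Also: cells exposed to compound for 24 h before readout; actives reduce ATP signal below DMSO vehicle meaning cytotoxicity.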 The procedure, abridged:
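HEK293T, 10 000 cells/well, DMEM + 1% FBS; 8-pt titration 5 nM–87.5 uM [final], 0.5% DMSO; 24 hr, 37C, 5% CO2; CellTiter-Glo luminescence; n=3 biological replicates.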
On the technique in general: Cellular ATP, detected with luciferase, serves as a proxy for viable cell number.

Assay [15] can be described thus: ArunA_CellTiter_hNC: Viability Assessment in the ArunA Biomedical's Oris Neural Crest (hNC) Cell Migration Assay (AID 2283752). The method in brief:
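Cell titer was measured with the CellTiter Aqueous One reagent after 72 h of chemical dosing. Cells were H9-derived embryonic neural crest stem cells seeded on Matrigel, 60,000 per well, and given 16 h at 37C beforehand.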

Records with an inconclusive call do not appear. More than one record can exist for a structure, and the calls need not agree. The source made the active and inactive calls. The calls were made as follows, unless noted: active = hit-call score of the fitted dose curve at least 0.9, where 1 is the maximum; inconclusive = response in the unintended direction; inactive = score below 0.9.

The AC50 is the concentration at which the activity in the assay is half-maximal.

In the case of `CC(C)(OO)c1ccccc1`, the call in [1], in assay [2], in assay [3], in assay [4], in assay [5] and in assay [6] was inactive.

As to `O=C(O)C(F)(F)C(F)(F)C(F)(F)C(F)(F)C(F)(F)C(F)(F)F`, the call in [1], in assay [2], in [3], in [4], in assay [7] and in assay [8] was inactive. Further, the compound was called inactive in assay [9] and in [6]. The AC50 in assay [8] was 16.5 µM (active).

As to `C[C@@H]1C[C@@H]([C@H](O)CC2CC(=O)NC(=O)C2)C(=O)[C@@H](C)C1`, the compound was called inactive in assay [1], in assay [2], in assay [3], in assay [5] and in assay [13]. Also, the AC50 was 6 µM (active) in assay [10], 4.59 µM (active) in assay [11], 2.9 µM (active) in [12] and 17.9 µM (active) in assay [6].

As for `CCN1CCC2(CC1)COc1cc3c(cc12)N(C(=O)c1ccc(-c2ccc(-c4nnc(C)o4)cc2C)cc1)CC3`, the compound was classed as inactive in [2], in [3], in [4], in [5], in assay [7] and in [9]. In addition, the compound was called inactive in assay [10] and in [6]. Also, the AC50 in assay [10] was 54 µM (active); in assay [11], 8.53 µM (active); in assay [12], 7.61 µM (active).

In the case of `CCOP(=S)(OCC)Oc1nc(Cl)c(Cl)cc1Cl`, the result in [1], in assay [2], in assay [3], in assay [5], in assay [7] and in assay [9] was inactive. In assay [6], the compound was called inactive. Moreover, the AC50 in assay [8] is 10.4 µM (active); in assay [14] it was 17.9 µM (active); in [10] it was 4.72 µM (active); in assay [13], 93.2 µM (active).

`O=[N+]([O-])c1ccc(O)c([N+](=O)[O-])c1`: the compound was called inactive in [2], in assay [3], in [4], in assay [7], in assay [11] and in assay [12]. Further, the results for the concentration at half-maximal activity (AC50) in [10] and in [6] were 4.96 µM (active) and 29.6 µM (active), respectively.

`ClCC(Cl)CCl`: the compound was called inactive in assay [1], in assay [2], in assay [3], in assay [4], in [5] and in assay [7]. Moreover, the call in assay [10], in assay [11], in [12], in [6] and in assay [15] was inactive.

On to `CC(C)(c1ccccc1)c1ccc(O)c(C(C)(C)c2ccccc2)c1`, for which the result in [1], in assay [2], in [3], in [4], in [5] and in [9] was inactive. Further, the outcome in [6] was inactive. Moreover, the values for the AC50 in assay [8], in [14] and in assay [10] were 19.6 µM (active), 5.35 µM (active) and 4.58 µM (active), respectively.
